Screen size: about 5,500 compounds; about 2,000 (36%) were called active. Not shown: some 18% with an inconclusive outcome. No stated cut-off is given here; in the data, active means normalized growth mostly below about 0.91 (no sharp cut-off); inconclusive means no clear call, values can overlap the other calls; inactive means mostly above about 0.92. The list shows a part of the results.
Experiment: chemical genetic growth profiling, strain panel (AID 1159580);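 further: tested at 20 µM; growth read once vehicle control cultures reached saturation at 30 °C; 1 = growth at the plate median or of vehicle wells; lower values mean less growth of the strain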
Conditions: S. cerevisiae deletion strains, growth OD

Measured: normalized growth

CC(=O)Oc1ccccc1C(=O)O
inactive: locus YAL021C, strain ccr4, hits give low values 0.993 | locus YAL026C, strain drs2, hits give low values 1 | locus YAL030W, strain snc1, hits give low values 1 | locus YAL040C, strain CLN3, hits give low values 0.996 | locus YBL061C, strain skt5, hits give low values 0.989 | locus YBR009C, strain hhf1, hits give low values 1.03 | locus YBR023C, strain chs3, hits give low values 1 | locus YBR171W, strain sec66, hits give low values 0.985 | locus YBR231C, strain swc5, hits give low values 1.01 | locus YBR279W, strain paf1, hits give low values 0.992 | locus YCL011C, strain gbp2, hits give low values 1 | locus YCL016C, strain dcc1, hits give low values 0.983 | locus YCL061C, strain MRC1 (second series), hits give low values 1 | locus YCL069W, strain vba3, hits give low values 1 | locus YCR088W, strain abp1, hits give low values 0.989 | locus YDL005C, strain med2, hits give low values 0.985 | locus YDL040C, strain nat1, hits give low values 0.996 | locus YDR001C, strain nth1, hits give low values 0.995 | locus YDR069C, strain doa4, hits give low values 1.01 | locus YDR137W, strain rgp1, hits give low values 1 | locus YDR150W, strain NUM1, hits give low values 0.992 | locus YDR159W, strain sac3, hits give low values 0.938 | locus YDR195W, strain ref2 1 | locus YDR297W, strain sur2, hits give low values 1.01 | locus YDR334W, strain swr1, hits give low values 0.991 | locus YDR335W, strain msn5, hits give low values 1.03 | locus YDR392W, strain spt3, hits give low values 0.906 | locus YEL003W, strain gim4, hits give low values 1.01 | locus YEL037C, strain rad23, hits give low values 0.998 | locus YEL061C, strain CIN8 (second series), hits give low values 0.996 | locus YER002W, strain NOP16, hits give low values 0.988 | locus YER015W, strain faa2, hits give low values 1.01 | locus YER016W, strain bim1, hits give low values 0.977 | locus YER111C, strain swi4, hits give low values 0.985 | locus YER155C, strain BEM2 (second series), hits give low values 0.996 | locus YFR010W, strain ubp6, hits give low values 1.09 | locus YGL167C, strain pmr1, hits give low values 1 | locus YGL173C, strain kem1, hits give low values 1 | locus YGL227W, strain vid30, hits give low values 0.989 | locus YGL240W, strain doc1, hits give low values 1 | locus YGL253W, strain hxk2, hits give low values 1.03 | locus YHR013C, strain ard1, hits give low values 0.969 | locus YHR027C, strain rpn1, hits give low values 1.02 | locus YHR030C, strain SLT2, hits give low values 1.03 | locus YHR079C, strain IRE1, hits give low values 1.04 | locus YHR142W, strain chs7, hits give low values 1.01 | locus YJL092W, strain hpr5, hits give low values 1 | locus YJL095W, strain BCK1 (second series), hits give low values 0.989 | locus YJL095W, strain BCK1, hits give low values 1.05 | locus YJL115W, strain asf1, hits give low values 0.988 | locus YJL129C, strain trk1, hits give low values 0.995 | locus YJL154C, strain vps35, hits give low values 0.989 | locus YJL164C, strain tpk1, hits give low values 0.999 | locus YJL166W, strain qcr8, hits give low values 1.01 | locus YJL187C, strain SWE1, hits give low values 0.987 | locus YJR066W, strain TOR1, hits give low values 0.978 | locus YKL160W, strain elf1, hits give low values 0.971 | locus YKR026C, strain gcn3, hits give low values 0.994 | locus YKR091W, strain srl3, hits give low values 1 | locus YLL001W, strain dnm1, hits give low values 0.974 | locus YLL026W, hits give low values 0.992 | locus YLL041C, strain sdh2, hits give low values 0.983 | locus YLR027C, strain aat2, hits give low values 1.01 | locus YLR113W, strain HOG1, hits give low values 1.01 | locus YLR221C, strain rsa3, hits give low values 0.996 | locus YLR258W, strain gsy2, hits give low values 0.997 | locus YLR262C, strain YPT6 (second series), hits give low values 0.984 | locus YLR320W, strain mms22, hits give low values 0.975 | locus YLR342W, strain FKS1, hits give low values 0.997 | locus YLR357W, strain rsc2, hits give low values 0.964 | locus YLR370C, strain arc18, hits give low values 1 | locus YLR384C, strain iki3, hits give low values 0.971 | locus YML120C, strain ndi1, hits give low values 1.02 | locus YMR058W, strain fet3, hits give low values 1 | locus YMR125W, strain sto1, hits give low values 0.997 | locus YMR129W, hits give low values 0.985 | locus YMR205C, strain PFK2, hits give low values 1.02 | locus YMR231W, strain pep5, hits give low values 0.994 | locus YNL071W, strain lat1, hits give low values 0.998 | locus YNL153C, strain GIM3, hits give low values 0.994 | locus YNL175C, strain NOP13, hits give low values 0.989 | locus YNL183C, strain NPR1, hits give low values 0.997 | locus YNL197C, strain WHI3, hits give low values 0.995 | locus YNL209W, strain ssb2, hits give low values 1.02 | locus YNL224C, strain SQS1, hits give low values 0.988 | locus YNL248C, strain rpa49, hits give low values 0.956 | locus YNL322C, strain KRE1 (second series), hits give low values 0.966 | locus YNR049C, strain mso1, hits give low values 1 | locus YOR001W, strain rrp6, hits give low values 1.02 | locus YOR070C, strain gyp1, hits give low values 0.998 | locus YOR080W, strain dia2, hits give low values 1 | locus YOR083W, strain WHI5 (second series), hits give low values 1.01 | locus YOR083W, strain WHI5, hits give low values 0.929 | locus YOR106W, strain vam3, hits give low values 0.994 | locus YOR231W, strain MKK1, hits give low values 1.06 | locus YOR265W, strain rbl2, hits give low values 1.02 | locus YOR270C, strain vph1, hits give low values 1.04 | locus YOR290C, strain snf2, hits give low values 0.989 | locus YPL051W, strain arl3, hits give low values 1 | locus YPL055C, strain LGE1, hits give low values 0.969 | locus YPL078C, strain atp4, hits give low values 0.984 | locus YPL106C, strain sse1, hits give low values 0.976 | locus YPL240C, strain hsp82, hits give low values 1 | locus YPL241C, strain CIN2, hits give low values 0.999 | locus YPL256C, strain CLN2, hits give low values 1.03

From PubChem BioAssay AID1159580 (chemical genetic matrix, 2015)
